Measured values taken from PubChem BioAssay.
Where “and” joins values, the source holds several entries; their conditions need not be identical. Equal entries are not always repeated. A structure can be active in one record and inactive in another. Calls of active or inactive are those of the source. Unless noted, how the calls were made is not given here.

Experiments:
[1] = HepG2 liver cancer cell viability effects, profiling panel, resazurin fluorescence, 24 h, PK04 Diversity Set (AID 1172); settings: higher = more signal; further: test concentration not given here
[2] = basal S. cerevisiae growth modulation, no modifier, primary screen, OD600, strain BY4716, 24 h, basal condition (AID 1173); settings: OD600, 24 h, higher = more signal, called active from +8 up or from −8 down
[3] = MM1S myeloma cell viability, profiling panel, resazurin fluorescence, basal, 24 h, PK04 Diversity Set (AID 1174); settings: higher = more signal, called active from +8 up or from −8 down;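 further: MM1S multiple myeloma cell line; test concentration not given here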
[4] = molecular target: Dihydroorotate dehydrogenase (quinone), mitochondrial (Plasmodium falciparum (isolate 3D7)) (UniProt Q08210); test: PfDHODH enzyme inhibitors, primary screen, biochemical, C-terminal His tag, absorbance 600 nm (AID 1175); settings: DCIP absorbance 600 nm, higher = more signal, called active from +8 up or from −8 down;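 further: recombinant parasite enzyme with a five histidine tag at its C terminus; test concentration not given here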
Chain of Dihydroorotate dehydrogenase (quinone), mitochondrial (Plasmodium falciparum (isolate 3D7)) (Q08210 whole entry, looked up): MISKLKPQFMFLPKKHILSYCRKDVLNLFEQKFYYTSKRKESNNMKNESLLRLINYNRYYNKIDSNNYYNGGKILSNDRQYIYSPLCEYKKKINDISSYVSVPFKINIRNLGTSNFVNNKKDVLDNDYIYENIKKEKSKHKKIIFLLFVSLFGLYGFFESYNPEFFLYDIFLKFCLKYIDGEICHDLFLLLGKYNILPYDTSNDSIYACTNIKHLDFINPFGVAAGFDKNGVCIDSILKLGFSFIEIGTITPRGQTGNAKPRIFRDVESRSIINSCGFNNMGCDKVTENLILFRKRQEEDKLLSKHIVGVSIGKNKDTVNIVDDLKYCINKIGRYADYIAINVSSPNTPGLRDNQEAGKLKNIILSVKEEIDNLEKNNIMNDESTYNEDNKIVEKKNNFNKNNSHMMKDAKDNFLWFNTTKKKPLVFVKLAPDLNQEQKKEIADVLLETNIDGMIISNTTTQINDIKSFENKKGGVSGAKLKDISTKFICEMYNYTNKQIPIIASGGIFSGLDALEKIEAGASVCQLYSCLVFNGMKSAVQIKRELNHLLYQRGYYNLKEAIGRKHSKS

[5] = P. aeruginosa biofilm formation inhibitors, primary screen, strain PAO1, LB-PBS medium, absorbance 600 nm (AID 1176); further: test concentration not given here; settings: P. aeruginosa PAO1 growth/biofilm, A600, 12 h; higher = more signal
[6] = S. cerevisiae RM11-1a growth modifiers, primary screen, strain RM11-1a, OD600, basal, 24 h (AID 1177); settings: OD600, 24 h, higher = more signal, called active from +8 up or from −8 down;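 further: cultures grown under basal conditions with no added stressor; test concentration not given here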
[7] = E. coli acrAB mutant growth effects, primary screen, E. coli filamentation inducers, strain DRC39, OD650, 24 h (AID 1178); settings: higher = more signal, called active from +8 up or from −8 down;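 further: growth measured as culture turbidity by optical density at 650 nm; test concentration not given here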
[8] = E. coli acrAB mutant growth effects, primary screen, E. coli filamentation inducers, strain DRC39, OD650, 48 h (AID 1179);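 further: screen aims at cell division blockers that make cells filament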; settings: E. coli DRC39 delta-acrAB growth, higher = more signal, called active from +8 up or from −8 down
[9] = RPMI8226 myeloma cell viability, profiling panel, resazurin fluorescence, basal, 24 h, PK04 Diversity Set (AID 1180); settings: higher = more signal;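 further: RPMI8826 multiple myeloma cell line at 5000 cells per well; test concentration not given here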
[10] = molecular target: E3 ubiquitin-protein ligase XIAP (Homo sapiens) (UniProt P98170); test: XIAP binders, primary screen, biophysical, small-molecule microarray, fluorescence 635 nm (AID 1181); settings: small-molecule microarray binding, higher = more signal;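 further: score merges 667 nm emission and signal to noise over triplicate slides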
Chain of E3 ubiquitin-protein ligase XIAP (Homo sapiens) (P98170 whole entry, looked up): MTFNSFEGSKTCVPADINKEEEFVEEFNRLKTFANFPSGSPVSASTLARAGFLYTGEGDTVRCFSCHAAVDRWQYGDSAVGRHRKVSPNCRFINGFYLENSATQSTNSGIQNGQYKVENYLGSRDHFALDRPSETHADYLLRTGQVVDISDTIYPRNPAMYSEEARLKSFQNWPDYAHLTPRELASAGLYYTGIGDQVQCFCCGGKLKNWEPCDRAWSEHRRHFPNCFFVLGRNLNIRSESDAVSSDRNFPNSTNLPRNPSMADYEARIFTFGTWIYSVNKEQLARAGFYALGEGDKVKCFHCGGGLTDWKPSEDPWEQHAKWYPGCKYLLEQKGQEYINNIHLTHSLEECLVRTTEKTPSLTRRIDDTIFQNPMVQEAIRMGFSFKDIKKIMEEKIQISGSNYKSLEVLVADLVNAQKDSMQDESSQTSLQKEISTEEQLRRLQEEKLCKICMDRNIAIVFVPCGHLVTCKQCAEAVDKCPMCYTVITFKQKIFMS

SMILES	z-score [1]	z-score [2]	z-score [3]	composite z-score [4]	z-score [5]	z-score [6]	z-score [7]	z-score [8]	z-score [9]	composite z-score [10]
COC(=O)[C@@]1(Cc2ccccc2)[C@H]2c3cc(C(=O)N(C)C)n(Cc4ccc(C)c(F)c4F)c3C[C@H]2CN1C(=O)c1ccccc1	-2.95 and -1.72	-0.265 (inactive) and 0.53 (inactive)	-9.12 (active) and -3.68 (inactive)	-3.37 (inactive) and -0.0662 (inactive)	3.02 (inactive) and 2.16 (inactive)	0.526 (inactive) and 0.401 (inactive)	-0.347 (inactive) and -1.25 (inactive)	-0.834 (inactive) and -0.836 (inactive)	-6.06 and -3.79	0.188 and 0.122
CCOC(=O)C[C@H]1[C@H](OC(=O)c2ccccc2-c2ccccc2)[C@@H](NC(=O)Cc2ccc(OC)cc2)c2cc(OCCCO)ccc2N1C(=O)Cc1ccc(OC)cc1	1.5 and 0.156	0.324 (inactive) and 0.67 (inactive)	0.783 (inactive) and 0.0875 (inactive)	1.08 (inactive) and 0.343 (inactive)	0.531 (inactive)	0.6 (inactive) and 0.0342 (inactive)	1.56 (inactive) and -0.539 (inactive)	0.949 (inactive) and -0.39 (inactive)	0.844 and 0.125	0.202 and -0.188
CCOC(=O)NN=C1C[C@@H](O)[C@@H](O)[C@@H]2[C@@H]3C(=O)N(Cc4ccccc4)C(=O)[C@@H]3CC[C@@H]12	0.213	0.331 (inactive)	-1.17 (inactive)	0.0897 (inactive)	0.529 (inactive)	0.371 (inactive)	0.199 (inactive)	-0.951 (inactive)	0.561	1.34
CC(CO)N1C(=O)[C@@H]2C3C(=O)OCCC=C[C@H]3OC23C=CCN(Cc2ccccc2)C(=O)[C@@H]13 (stereo not given in full)	0.278 and -0.0236	1.35 (inactive) and -1.28 (inactive)	0.533 (inactive) and 0.868 (inactive)	0.113 (inactive) and -2.83 (inactive)	-1.35 (inactive) and -0.0684 (inactive)	1.57 (inactive) and -0.214 (inactive)	0.748 (inactive) and 0.632 (inactive)	0.453 (inactive) and 0.309 (inactive)	0.252 and 0.693	-0.196 and 0.194
CC(CO)N1C(=O)[C@@H]2C3C(=O)OCCC=C[C@H]3OC23C=CCN(c2ccc(Cl)cc2)C(=O)[C@@H]13 (stereo not given in full)	-0.445 and 0.702	0.604 (inactive) and -0.219 (inactive)	-0.0472 (inactive) and -0.544 (inactive)	-1.16 (inactive) and -1.13 (inactive)	-0.497 (inactive) and -0.167 (inactive)	1.43 (inactive) and -0.727 (inactive)	0.519 (inactive) and -0.342 (inactive)	0.399 (inactive) and -0.538 (inactive)	0.23 and -0.131	0.269 and -0.0172
C=CCN(Cc1ccccc1)C(=O)C1N(CCOCCO)C(=O)C2C(C(=O)O)C3C=CC21O3 (stereo not given)	0.649 and -0.0686	-1.56 (inactive) and 0.494 (inactive)	1.22 (inactive) and -0.234 (inactive)	-3.5 (inactive) and -0.648 (inactive)	-0.18 (inactive)	-1.46 (inactive) and 0.356 (inactive)	1.55 (inactive) and 0.0673 (inactive)	1.05 (inactive) and -0.12 (inactive)	0.795 and -0.418	-0.02 and -0.291
CCCNC(=O)OC[C@H]1O[C@H](CCON=C(C)CCN2CCc3nc(-c4ccccc4)c(-c4ccccc4)cc3C2)C=C[C@@H]1Oc1ccc(OC)cc1	0.0965	-0.238 (inactive)	-0.53 (inactive)	0.672 (inactive)	0.347 (inactive)	1.13 (inactive)	0.324 (inactive)	-1.58 (inactive)	0.0105	-0.193
CCOC(=O)c1ccc(NC(=O)O[C@H]2[C@H](OC(=O)Nc3ccccc3)[C@@H](OC(=O)Nc3ccccc3)[C@@H](OC)O[C@@H]2CO)cc1	-1.97 and -1.75	2.09 (inactive) and 0.61 (inactive)	-2.14 (inactive) and -3.07 (inactive)	0.146 (inactive) and 0.755 (inactive)	1.94 (inactive) and 1.5 (inactive)	2.51 (inactive) and 2.87 (inactive)	0.028 (inactive) and 0.188 (inactive)	-0.343 (inactive) and -0.714 (inactive)	-1.82 and -1.87	0.39 and -0.146
CO[C@@H]1COC(=O)CC=C[C@H](C)[C@@H](NS(=O)(=O)c2ccc(C)cc2)COC(=O)CC=C[C@@H]1C	0.157 and 1.73	-0.627 (inactive) and -0.634 (inactive)	0.445 (inactive) and 0.542 (inactive)	-0.198 (inactive) and -0.555 (inactive)	-0.531 (inactive) and -0.479 (inactive)	0.344 (inactive) and 0.104 (inactive)	0.643 (inactive) and 0.426 (inactive)	0.292 (inactive) and 0.187 (inactive)	-0.325 and 0.774	-0.209 and -0.304
